Screens as filed in PubChem.
The list is not random: actives were taken first. Their share in the collection is about 2.3%.
S2 tox: cell viability loss in ATXN counter-screen; S2 cells (HEK-293 line with an ATXN2-luciferase reporter) viability, CellTiter-Fluor protease fluorescence, 24 h; 400,000 tested, 0.49% active; Potency, µM (series often up to 56.7 µM), actives largely listed as cytotoxic; AID 651635; further: nearly all actives have a fitted effect of over 40% in size
HepG2 viability: counter-screen for TGF-b inhibitors: cytotoxicity in HepG2 cells; HepG2 CAGA-GFP viability, ATP luminescence, 18 h; Potency, µM (series often up to 46.1 µM), usual class: cytotoxic; 410,000 tested, 0.76% active
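HepG2 CAGA-GFP cells (1000/well, DMEM with 1% FBS) received compound, then TGF-beta at 500 pg/mL final, and were incubated 18 hours at 37 degrees C. Viability was read by CellTiter-Glo luminescence. Media-only wells were set as complete cell-killing and DMSO as no toxicity.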
ATXN2 expr inh: ATXN2 expression inhibition. HEK-293 ATXN2-luciferase reporter, luminescence, 24 h. Potency, µM (titrated, usually from 57 µM), most hits filed as inhibitors. 360,000 tested, 0.72% active. AID 1745845; further: nearly all actives have a fitted effect of over 55% in size
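ATXN2-luciferase reporter cells (luciferase flanked by upstream and downstream ATXN2 gene portions) were treated 24 h at 37 °C with compounds at up to 57 uM. SteadyGlo luminescence gave expression; GF-AFC fluorescence gave viability.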
TGFb SMAD3 inh: TGF-b pathway inhibition. HepG2 CAGA-GFP TGF-b/SMAD3 reporter, GFP fluorescence, 18 h; TGF-beta stimulated, 500 pg/mL final. 410,000 tested, 1.2% active. Potency, µM (doses to about 46.1 µM), hits mostly inhibitors. AID 588855; further: nearly all actives have a fitted effect of over 65% in size
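Per well, imaged GFP fluorescence of HEPG2 CAGA-GFP cells gives the signal; cells get compound, then TGF-beta (500 pg/mL final), 18 h at 37 degrees C; %Activity versus -TGF-beta and +DMSO controls.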
Numbers stand for hits; n = inactive; u = inconclusive; x = no result given; [ ] = another dose, or the depositor's remark. The call rests on the fitted dose curve; in most records, active means well fitted curve in the direction sought with a large enough effect; inconclusive means small, poorly fitted or top-dose-only effect, or another doubt; inactive means no such curve, though single readings can be large; an effect the other way counts as inactive or inconclusive.

SMILES | S2 tox | HepG2 viability | ATXN2 expr inh | TGFb SMAD3 inh
COc1ccc(NC(=O)Nc2nnc(N(C)C3CCCCC3)s2)c(OC)c1 | x | n | x | 11µM
C[C@H](CO)N1C[C@H](C)[C@@H](CN(C)Cc2ccc(Oc3ccccc3)cc2)Oc2cc(Br)ccc2S1(=O)=O | u | n | n | 13µM
CC(O)C(NS(=O)(=O)c1ccc(Cl)cc1)C(=O)OCC(=O)c1ccc2c(c1)NC(=O)CO2 (stereo not drawn) | u | n | n | n
CCN(C(=O)CCc1nc(-c2ccc(C)cc2)no1)c1cccc(C(F)(F)F)c1 | n | n | n | u
CN(Cc1ccccc1)C(=O)c1ccc([N+](=O)[O-])o1 | n | 20µM | x | u
FC(F)(F)c1ccc(C2[C@H]3CN(Cc4cccnc4)[C@H](c4ccccc4)C34CC2(c2cccnc2)C4)cc1 (stereo partly drawn) | u | n | u | 8.91µM
CC(C)(C)Cn1c(N)nc2ccc(-c3[nH]c(C(C)(C)C)nc3-c3ccc(F)cc3)nc21 | x | x | 27.3µM | x
Cc1cc2c(c(C)c1Cl)C(c1ccc3c(c1)OCO3)CC(O)(c1ccccc1)O2 (stereo not drawn) | x | 17.8µM | x | 20µM
Oc1cccc2c(CC(O)c3c[nH]c4ccccc34)ccnc12 (stereo not drawn) | x | n | x | u
COc1ccc(NC(=O)c2ccccc2OCC(=O)Nc2ccc(Br)cc2)cc1 | x | n | x | n
CC(C)(C)NC(=O)/C(=C/c1ccco1)c1ccccc1 | n | n | n | n
CC(=O)ON=C1C=CC(=C(C#N)c2ccccc2)C=C1 | 14µM | n | 14µM | u
C/C(=N/Nc1nc(-c2ccccc2F)nc2ccccc12)c1ccccc1O | n | n | x | 13µM
CCN(CC)CCNc1ncnc2c1sc1nc(N3CCOCC3)c3c(c12)CC(C)(C)SC3 | x | n | x | n
CCc1cccc2sc(N3CCN(C(=O)C4CC4)CC3)nc12 | x | n | x | n
NC(=S)N/N=C/c1ncc(C(F)(F)F)cc1Cl | 14µM | n | 7.9µM | 4.5µM
CC(C)(C)C1CCC2(CC1)C(C#N)=C(SCC(=O)Nc1ccccc1)NC(=O)C2C#N (stereo not drawn) | u | 10µM | u | 7.1µM
Cc1ccnn1CC(=O)N/N=C/c1ccc([N+](=O)[O-])s1 | n | n | u | 11µM
CC(C)Oc1cc(NC(=O)CS(=O)CC(=O)Nc2cccc(C(F)(F)F)c2)c(Cl)cc1Cl (stereo not drawn) | n | n | n | 11µM
CC1C(c2ccccc2)N(C)C(c2ccccc2)C(C)C1(O)C#Cc1ccccc1 (stereo not drawn) | u | n | n | 11.2µM
O=C(Nc1ccccc1C(F)(F)F)N1CCC(CN2CCc3ccccc3C2)CC1 | x | n | x | n
COc1ccc(-n2c(CCNC(=O)c3ccc(-c4cccc(F)c4)cc3)nnc2SC)cc1 | n | x | x | x
COc1cccc(OCc2cc(C3Nc4ccccc4C(=O)N3c3ccccc3)ccc2OC)c1 (stereo not drawn) | x | n | x | n
C/C(=N\Nc1nc(-c2ccccc2O)nc2ccccc12)c1ccccc1 | n | n | n | n
O=C(Nc1ccc(F)cc1)C1C(c2ccccc2)C1(Cl)Cl (stereo not drawn) | u | n | u | 16µM
SMILES | S2 tox | HepG2 viability | ATXN2 expr inh | TGFb SMAD3 inh
Cc1ccc2c(c1)[nH]c1c(N3CCN(Cc4ccccc4)CC3)ncnc12 | x | n | 8.91µM | 11.2µM
O=C(O)Cc1cccc(-c2cc(CCCCCCc3ccc(O[C@H]4O[C@H](CO)[C@@H](O)[C@H](O)[C@@H]4O)c(-c4cccc(CC(=O)O)c4)c3)ccc2O[C@H]2O[C@H](CO)[C@@H](O)[C@H](O)[C@@H]2O)c1 | n[0.575 µM] | x | n[0.709 µM] | x
O=C(/C=C/c1cccnc1)c1ccc(O)cc1 | n | n | n | u
CCC(C)(C)c1ccc(Oc2ccc(N)cc2)cc1 | n | n | 6.7µM | u
CN1C(=S)N(c2cccnc2)C(=O)/C1=C\c1ccc(C(C)(C)C)cc1 | u | n | n | 22µM
COc1cccc(C2Nc3ccccc3NC3=C2C(=O)CC(C)(C)C3)c1OC (stereo not drawn) | n | n | n | u
O=C(C[n+]1csc2ccccc21)c1ccc(O)c(O)c1 | x | n | x | u
COC(=O)c1ccc(NC(=O)Nc2nnc(N(C)C3CCCCC3)s2)cc1 | x | n | x | n
CCOC(=O)c1c(C)oc2c(F)c(F)c(F)c(F)c2c1=O | u | n | 31.6µM | n
CC(C)S(=O)(=O)c1oc(-c2ccc(F)cc2)nc1S(=O)(=O)c1ccccc1 | x | 3.2µM | x | 1.4µM
O=c1[nH]c2c(-c3nc(-c4ccc(Cl)cc4)cs3)c(O)cn2c2ccccc12 | x | n | x | n
c1ccc(Nc2nc(-c3cccs3)cs2)nc1 | n | n | n | u
O=S(=O)(NCc1ccccc1)c1cccc2nonc12 | n | n | n | n
CC(C)c1cc(C(C)C)c(S(=O)(=O)N2c3ccccc3[C@@]3(Br)C[C@H]4C(=O)N[C@@H](Cc5ccccc5)C(=O)N4[C@@H]23)c(C(C)C)c1 | n | n | n | 8.9µM
COc1ccc(C(C#N)=C2C=CC(=NO)C=C2)cc1 | u | n | n | u
O=C(N/N=C\c1ccc([N+](=O)[O-])s1)c1cncc(Br)c1 | 28µM | 3.5µM | 10µM | 6.3µM
OCCN(CCO)CC(O)COc1ccc(Br)cc1 (stereo not drawn) | u | n | x | n
COc1cccc(N2CCN(C(=O)c3ccc4c(Cl)c5c(nc4c3)CCCC5)CC2)c1 | u | n | n | 11µM
O=S(=O)(c1ccc2c(c1)C(=NO)c1cc(S(=O)(=O)N3CCCCC3)ccc1-2)N1CCCCC1 | 3.5µM | 1.8µM | 3.5µM | u
CC(C)CC(=O)/C(=C\c1ccc(Cl)cc1Cl)n1cncn1 | u | 7.94µM | x | 7.08µM
c1ccc(CC[n+]2ccncc2)cc1 | x | n | x | n
CC1Cc2cc(S(=O)(=O)NCc3ccccc3Cl)ccc2N1C(=O)C1CCC1 (stereo not drawn) | n | n | n | u
O=C(CN1c2ccccc2Sc2ccccc21)NNC(=O)Nc1ccc(Cl)c(Cl)c1 | n | 13µM | n | u
O=C(c1ccccc1)C(c1ccccc1)[n+]1csc2ccccc21 (stereo not drawn) | x | n | x | u
O=c1c2ccc(F)cc2sn1-c1ccccc1 | 20µM | n | u | 11µM
SMILES | S2 tox | HepG2 viability | ATXN2 expr inh | TGFb SMAD3 inh
Nn1cnnc1N/N=C/c1ccc(F)cc1 | u | n | x | u
O=C(OCCNc1nc(-c2ccccc2)nc2ccccc12)c1cccnc1 | u | n | x | n
Cc1cccc(-c2nnc(C3CCN(S(=O)(=O)c4cccc(Cl)c4)CC3)o2)c1 | 1.4µM | n | 1.6µM | u
O=C(NCc1ccccn1)C1(C(F)(F)F)CC(CCCO)CCCO1 (stereo not drawn) | x | n | x | n
COC(=O)c1cc(C)nc(Nc2nc(C(N)Cc3ccc(Cl)cc3)cs2)n1 (stereo not drawn) | n | n | n | n
CC(C)C[C@H]1CN([C@@H](CC(C)C)CN2CCCC2CN2C(=S)NC[C@@H]2Cc2ccc(O)cc2)C(=S)N1CC1CCCCCC1 (stereo partly drawn) | n | n | n | n
O=C(CCn1c(=O)c2cccn2c2cccnc21)N1CCN(c2cccc(C(F)(F)F)c2)CC1 | x | n | x | 11.2µM
C1=Cc2ccccc2/C1=C(\Cc1ccncc1)Oc1ccncc1 | x | n | x | n
Cc1ccc(C(=O)NCC(=O)OCC(=O)c2cccc3ccccc23)cc1 | x | n | x | n
COc1cc(=O)n2c(c1C(=O)N(C)Cc1cscn1)CCN(Cc1ccc3c(c1)OCCO3)CC2 | n | x | x | x
Oc1ccc(Nc2nc(NCC3CCCO3)c3ccccc3n2)cc1 (stereo not drawn) | u | n | n | n
COc1ccc(NC(=O)/C(Cl)=C(/Cl)S(=O)Cc2ccccc2Cl)cn1 (stereo not drawn) | 0.6µM | 11µM | 0.84µM | 3.5µM
O=C(Nc1ccccc1)c1cn2ccccc2n1 | n | n | 11µM | n
O=CC(=O)c1ccc(Cl)cc1 | x | n | x | n
COc1cc(C(=O)NC2CCN(C)CC2)ccc1Nc1ncc2c(n1)N(CCc1ccccc1)CCC(=O)N2C | n | n | n | u
